High-throughput results as filed in PubChem BioAssay.
HCMV antiviral: blocks human cytomegalovirus replication. activity change, negative = inhibition, % at 57.5 µM. 410,000 tested, 4.5% active. AID 1259415. HFF cells, HCMV-luciferase reporter, 72 h; hits give low values; in the data active means activity change below about -60%; inconclusive means no clear call, values can overlap the other calls; inactive means above about -39%
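Cell-based, HFFs, 1000 cells/well, 16 h 37C; cpds in DMSO + HCMV-luc, MOI 1 PFU/cell; 72 h 37C; OneGlo luminescence after 5 min RT; norm. to buffer vs Salinomycin 10uM.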
LASV entry inh: inhibitors of Lassa virus binding or cell entry; Lassa virus pseudotype entry inhibition, cell reporter; Potency, µM (titrated, usually from 37.9 µM), for inactives: top-dose activity change, negative = inhibition, hits mostly inhibitors; 300,000 tested, 1.2% active; calls by dose curve; tested in HEK293 cells; further: potency means the concentration at half of the fitted maximal effect; nearly all actives have a fitted effect of over 50% in size
HCV inhibitor: inhibitors of hepatitis C virus infection | AID 651820 | Huh7.5.1 HCVcc-Cre infection, luciferase reporter, 44 h | Potency, µM (series often up to 41.8 µM), for inactives: at the top dose activity change, negative = inhibition, hits mostly inhibitors | 340,000 tested, 3.4% active; active means well fitted inhibition curve with a large enough effect; inconclusive means small, poorly fitted or top-dose-only effect, or another doubt; inactive means no such curve, though single readings can be large or run the other way; further: potency means the concentration at half of the fitted maximal effect
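1,000 cells/well; 4 h culture; + compound; + HCVcc-Cre (~0.5 moi); 44 h; luciferase substrate, RT 15 min; read 15 sec.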
MARV entry inh: blocks Marburg virus binding to or entry into cells; Marburg virus pseudotyped entry inhibition, cell reporter; Potency, µM (highest dose often 37.8 µM), without a hit: top-dose activity change, negative = inhibition, actives largely listed as inhibitors; 300,000 tested, 1.8% active; calls by dose curve; tested in HEK293 cells; further: potency means the concentration at half of the fitted maximal effect
Vaccinia mCherry: vaccinia inhibition (mCherry reporter); AID 720579; 310,000 tested, 0.63% active; Vaccinia virus mCherry reporter infection, fluorescence; Potency, µM (top dose mostly 36.5 µM), for the others: top-dose activity change, negative = inhibition, hits mostly inhibitors; calls by dose curve; tested in A549 cells; further: potency means the concentration at half of the fitted maximal effect; nearly all actives have a fitted effect of over 35% in size
Vaccinia Venus: inhibitors of vaccinia virus (Venus reporter) | Vaccinia virus Venus reporter expression, fluorescence | Potency, µM (titrated, usually from 36.5 µM), for the others: top-dose activity change, negative = inhibition, usual class: inhibitors | 330,000 tested, 0.46% active; calls by dose curve; tested in A549 cells; further: potency means the concentration at half of the fitted maximal effect; nearly all actives have a fitted effect of over 30% in size
Starred values were filed as active, the others as inactive; i = inactive; u = inconclusive; x = not tested or not shown; + = active, no number; [ ] = dose if it differs, or a comment. Sampled rows, rich in hits. Any-hit rate of the full collection: about 7.8%. On the % scale 0 is the no-effect control and ±100 the full control effect.

SMILES	HCMV antiviral	LASV entry inh	HCV inhibitor	MARV entry inh	Vaccinia mCherry	Vaccinia Venus
CCCCc1ccc(Nc2cc(C)nc(-n3nc(C)cc3C)n2)cc1	-96.8*	u	x	x	-1.5%[7.34 µM]	-9.8%[7.34 µM]
CC(C)(C)c1ccc(C(=O)O/N=C(\N)c2ccccc2)cc1	-93.9*	x	u	x	5.2%	-6.3%
COc1ccc2c(C)cc(SCC(=O)Nc3cc(C(N)=O)cc(C(N)=O)c3)nc2c1	-14.3	-12.8%	3.98µM*	u	i	-25.0%
O=C(CCS(=O)(=O)c1ccc(Br)s1)Nc1cc(C(F)(F)F)cc(C(F)(F)F)c1	-89.7*	-1.0%[46.1 µM]	x	u	12.6µM*	u
CCN(CC)S(=O)(=O)c1ccc2c(c1)N(CC(=O)Nc1ccc(F)cc1F)C(=O)C1CCCN21 (configuration not stated)	-4.8	-9.2%[46.1 µM]	x	x	1.7%	-1.4%
C[N+]1(C)CCO[C@@](O)(c2ccc(-c3ccc([C@]4(O)C[N+](C)(C)CCO4)cc3)cc2)C1	x	x	x	16.2%	x	x
COc1ccc(Cl)cc1NC(=S)NCCC(c1ccccc1)c1ccccc1	-18.9	-1.0%	u	-19.0%	-26.7%	-21.1%
Clc1ccc(CN2CCC(c3nc4ccc(Cl)cc4[nH]3)CC2)cc1	-65.5*	u	u	11.2µM*	-26.0%	u
O=C(COC(=O)c1c2c(nc3ccccc13)/C(=C/c1cccc([N+](=O)[O-])c1)CCC2)NC1CCS(=O)(=O)C1 (configuration not stated)	-34.9	u	3.55µM*	u	u	u
CCOc1ccc(-c2nonc2NC(=O)c2oc3ccc(Cl)cc3c2C)cc1	-38.1	3.4%[46.1 µM]	x	-14.2%[46.1 µM]	-29.0%	-28.1%
CCOC(=O)c1sc(NC(=O)c2sccc2C)cc1C	47.1	u	10µM*	u	x	x
O=C(Nc1cccc(C(F)(F)F)c1)n1cc(-c2ccccn2)c(N2CCOCC2)n1	-64.0*	-13.8%	8.5%	7.4%[46.1 µM]	i	-10.3%
O=C(COC(=O)C1(c2ccc(F)cc2)CCCC1)NCc1ccc2c(c1)OCO2	-60.4*	-1.5%	-6.7%	u	x	x
CCOC(=O)C1=C(O)/C(=C\c2cccs2)N=C1C	12.9	12.6%	-6.4%	-4.3%	-1.8%	-6.5%
C#CCN1C(C)=C(C(=O)OC)C(c2cccc([N+](=O)[O-])c2)C(C(=O)OCC)=C1C (configuration not stated)	-29.3	u	u	14.1µM*	-10.9%	-5.6%
CC12Cc3cnoc3C=C1CCC1C2CCC2(C)C1CCC2(C)O (configuration not stated)	-33.8	u	u	-18.0%	u	-27.3%
CCOC(=O)c1c(NC(=S)N2CCN(C)CC2)sc2c1CCN(C(=O)OCC)C2	-98.8*	-15.9%[46.1 µM]	6.31µM*	u	-17.5%	4.9%
COc1ccc(-c2cc3nc(C)cc(N4CCN(C(=O)c5ccoc5)CC4)n3n2)cc1	-17.9	x	x	x	-1.7%	-0.5%
COC(=O)[C@]1(C=C2c3ccccc3C[C@H](OC)[C@@H]2C)[C@@H]2CC=C[C@@H]21	x	x	x	-7.8%[14.2 µM]	x	x
CCCCNC(=O)C1CCC(CNc2nc(=S)[nH]c3ccccc23)CC1 (configuration not stated)	30.1	-19.2%	-0.1%	-22.7%	i	-5.3%
CC(C)OC(=O)C1CC(C)(O)C(=O)C(C(=O)OC(C)C)C1c1ccc([N+](=O)[O-])cc1 (configuration not stated)	-64.3*	-16.5%[46.1 µM]	1.0%	u	u	1.5%
Cc1sc(NC(=O)c2ccccc2)c(C(c2ccc(Cl)cc2)N2CCN(CCO)CC2)c1C (configuration not stated)	3.3	u	u	u	u	u
CCOC(=O)c1c(C)[nH]c(CCC(=O)NCc2ccccc2Cl)c1C	-18.1	1.5%[46.1 µM]	x	x	-10.1%	-15.0%
CCCN1CCN(C(=O)c2cnn(-c3ncc4c(n3)-c3ccccc3CCC4)c2COC)CC1	x	x	x	x	-23.7%	-14.2%
COc1ccccc1N1CCN(C(=O)c2cc(-c3ccccc3)nc3c2cnn3C(C)C)CC1	36.7	x	x	x	-10.2%	-15.8%
COc1ccc(N2CCC[C@@H]2/C=C/C(=O)OCc2ccccc2)cc1	6.9	x	x	x	x	x
O=C1NC2C(=CC(O)C(O)C2O)c2cc3c(c(O)c21)OCO3 (configuration not stated)	-100.5*	u	0.251µM*	u	8.91µM*	0.1µM*
